The text below walks through data of paper PMC5540273 (PLoS ONE, 2017).
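Further: KINOMEscan kinase panel screen.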

The test system of this test is T1, PKAC-beta.
T1 construct: gene PRKACB
The conditions noted are these: concentration: 1 μM, replicates: in singlicate; n = 1.
Take `Fc1cccc(COc2ccc(Nc3ncnc4cc[nH]c34)cc2Cl)c1`: the “%Inh” value stood at 1%.
With `O=C(CCO)NCCn1ccc2ncnc(Nc3ccc(Oc4cccc(C(F)(F)F)c4)c(Cl)c3)c21`, the “%Inh” value came out at 12%.
On to `COc1cc2c(Nc3cccc(NC(=O)c4ccccc4)c3)ncnc2cc1OCCCN1CCOCC1` [GSK223810], for which the “%Inh” value stood at 0%.
As for `Cl.Cn1ccc(-c2cccc(Nc3ccnc4cc(-c5nccs5)ccc34)c2)n1` [GW525701], the “%Inh” value worked out at 0%.
With `Nc1n[nH]c2nnc(-c3ccccc3)cc12` [SB-517389], the “%Inh” value amounted to 0%.
The figure for `Fc1cccc(COc2ccc(Nc3ncnc4nn5ccccc5c34)cc2Cl)c1` [GW689066] is 8%; for `CN1c2ccc(-c3ccc(C(=O)NCCO)cc3)cc2-c2[nH]ncc2S1(=O)=O` it is 55%; for `Clc1cccc(-c2nc(Nc3ccncc3)c3ccccc3n2)c1` [GW873004] it is 60%.
Turning to `COc1ccc(Nc2nccc(N3CCC(NC(=O)c4cccc(NC(C)=O)c4)C3)n2)cc1` (stereo not drawn) [GSK1379732], the “%Inh” value was 12%.
For the compound `COc1ccc(Nc2nccc(N3CCC(NC(=O)Nc4ccc5c(c4)OCO5)C3)n2)cc1` (stereo not drawn) [GSK1379745], the “%Inh” value amounted to 5%.
The figure for `COC(=O)c1c(-c2ccccc2)c2cc(Cl)ccc2c(=O)n1Cc1ccc(S(C)(=O)=O)cc1` is 0%; for `Cc1ccc(NC(=O)c2cccc(C#N)c2)cc1-c1ccc(C(=O)Nc2ccncc2)cc1` [GSK1398463] it is 0%; for `O=C(c1ccc(-c2cc(-c3c[nH]nc3-c3ccccn3)ccn2)cc1)N1CCCC1` [GW792479] it is 22%.
On to `O=c1cc(N2CCOCC2)nc2n(Cc3cccc(Cl)c3)ccn12` [GSK2296823], for which the “%Inh” value is on record as 0%.
Consider `Cn1cc(-c2ccc3c(c2)CCN3C(=O)Cc2cccc(C(F)(F)F)c2)c2c(N)ncnc21` [GSK2606414], for which the “%Inh” value worked out at 6%.
Take `CSc1ccc(NC2=C(c3ccccc3Cl)C(=O)NC2=O)cc1` [SB-342411]: the “%Inh” value amounted to 0%.
In the case of `FC(F)(F)c1cc(Nc2nccc(-c3c(-c4ccc(Cl)cc4)nn4ncccc34)n2)ccc1Cl` [GW829351], the “%Inh” value is 0%.
As for `Nc1nc(-c2ccc3c(N)n[nH]c3c2)cc(N2CCCCC2)n1` [GSK2228768], the “%Inh” value is reported as 0%.
For `Nc1nc(-c2cccnc2)c(-c2ccnc3ccccc23)s1` [GW684083], the “%Inh” value turned out to be 0%.
Consider `O=C(Nc1ccccc1)Nc1ccc(Oc2ccc3nccn3n2)cc1`, for which the “%Inh” value stood at 55%.
For the compound `O=C(Nc1ccccc1F)NC1CCN(c2ccnc(Nc3ccc(F)cc3)n2)C1` (stereo not drawn) [GSK1379722], the “%Inh” value is reported as 0%.
For `CNc1nccc(-c2c(-c3ccc(F)cc3)ncn2CCCN2CCOCC2)n1` [SB-222516], the “%Inh” value turned out to be 19%.
Regarding `CCn1c(-c2ccncc2)nc2cnccc21` [SB-735216], the “%Inh” value worked out at 3%.
The figure for `Fc1cccc(COc2ccc(Nc3ncnc4sc(-c5ccc[nH]5)cc34)cc2Cl)c1` [GW707818] is 0%; for `N#Cc1ccc(Oc2ccc(Nc3ncnc4cc[nH]c34)cc2Cl)cc1` it is 0%; for `Cc1cc(N2CCC(NS(=O)(=O)c3ccc(F)cc3)CC2)nc(Nc2cccc(C#N)c2)n1.O=C(O)C(F)(F)F` [GSK1653537] it is 0%.
For the compound `CC(C)(C)OC(=O)NC1CCCN(c2cc(-c3ccc4c(N)n[nH]c4c3)nc(N)n2)C1` (stereo not drawn) [GSK2286096], the “%Inh” value worked out at 0%.
The value for `Fc1ccc(-c2ncn(CCCNCc3ccccc3)c2-c2ccncc2)cc1` was 6%; that for `Cc1ccc(C)c(NC(=O)NCCNc2ccnc(Nc3ccc(F)cc3)n2)c1` [GSK1379878] was 0%.
In the case of `CSc1nn2c(=O)cc(N3CCOCC3)nc2n1Cc1cccc(Cl)c1Cl` [GSK2347225], the “%Inh” value is recorded as 12%.
Take `c1ccc(-c2ccc3c(-c4ccnc(Nc5ccc6c(c5)OCCO6)n4)cnn3n2)cc1` [GW818941]: the “%Inh” value is reported as 28%.
Take `CCc1nc(-c2cccc(N(C)S(=O)(=O)c3ccccc3)c2)c(-c2ccnc(Nc3ccc(N4CCN(C(C)=O)CC4)nc3)n2)s1` [GSK1645895]: the “%Inh” value is recorded as 0%.
With `Cl.Cl.c1ccc(-c2cc3ccncc3cc2OC2CCNCC2)cc1` [GSK1122999], the “%Inh” value is 9%.
With `CS(=O)(=O)CCNCc1nc(-c2ccc3ncnc(Nc4ccc(OCc5cccc(F)c5)c(Cl)c4)c3c2)cs1.Cl` [GW583340], the “%Inh” value is given as 0%.
In the case of `Cc1cccc(-c2nc(Nc3ccc4[nH]nnc4c3)c3ccccc3n2)n1` [GW867587], the “%Inh” value is 0%.
Regarding `Nc1nc(-c2ccccn2)c(-c2ccnc3ccccc23)s1` [GW548057], the “%Inh” value was 4%.
